# Shown are actives, neighbours in structure and some others; about 22% of the full set was active somewhere.
# CYP2C9 activ: CYP2C9 (human) activation; AID 1024; hit rate 1.4% among 96,000; recombinant CYP2C9, luciferin-H conversion, luminescence; stronger effect = higher value; factor 1 = untreated enzyme, 0 = blocked; activation factor at 5 µM;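 active = activation factor of 2 or more for CYP2C9 at a 5 µM dose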;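 note: 0 = sulfaphenazole-blocked wells and 1 = vehicle-only wells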
# CYP2C9 inh: inhibitors of human CYP2C9 | P11712 | CYP2C9 Supersomes, luciferin-H conversion, luminescence | inhibition, % at 5 µM | hit rate 20% among 96,000 | AID 777;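 active = blocking of liver enzyme CYP2C9 beyond about 50% at 5 µM, limit read from the data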
# Measles CPE: protection of cells from measles virus | Measles virus-infected cells, CPE protection, absorbance | protection (pct of control), % at 4 µM | hit rate 1.5% among 140,000; in the data active = protection mostly above about 24%, no sharp cut-off; inactive = mostly below about 26%
# CYP2C19 inhib: inhibitors of human CYP2C19. P33261. CYP2C19 Supersomes, luciferin-H EGE luminescence, 30 min. inhibition, % at 5 µM. hit rate 21% among 96,000. AID 778;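 active = CYP2C19 inhibition above a set limit at 5 µM in the primary screen, cut at about 50% in these data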;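 note: plate controls were negative control wells for no effect and 2.5 mM tranylcypromine positive control for full effect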
# Target sequence (P33261 whole entry, looked up): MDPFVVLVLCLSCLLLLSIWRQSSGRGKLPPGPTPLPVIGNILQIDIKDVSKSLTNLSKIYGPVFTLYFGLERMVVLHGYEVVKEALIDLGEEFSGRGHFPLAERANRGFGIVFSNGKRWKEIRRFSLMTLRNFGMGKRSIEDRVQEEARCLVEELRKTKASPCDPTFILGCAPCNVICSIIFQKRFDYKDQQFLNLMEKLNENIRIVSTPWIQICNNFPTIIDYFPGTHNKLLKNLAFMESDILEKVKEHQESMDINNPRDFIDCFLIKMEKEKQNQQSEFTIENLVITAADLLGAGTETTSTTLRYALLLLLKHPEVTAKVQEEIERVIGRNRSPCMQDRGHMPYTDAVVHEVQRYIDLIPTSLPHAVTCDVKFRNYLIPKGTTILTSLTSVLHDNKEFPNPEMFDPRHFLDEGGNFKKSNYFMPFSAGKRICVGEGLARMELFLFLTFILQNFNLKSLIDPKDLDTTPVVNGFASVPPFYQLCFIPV
# CYP2C19 act: activators of human cytochrome P450 2C19. activation factor at 5 µM. recombinant CYP2C19, luciferin-H EGE luminescence; stronger effect = higher value; 0 = fully inhibited enzyme, 1 = untreated enzyme. 96,000 tested, under 10 active. P33261;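 active = activation factor of at least 2 at 5 µM in the primary screen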;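 note: 0 = wells with 2.5 mM tranylcypromine and 1 = vehicle-only wells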
# Active calls of the source: *; . = no result shown.
SMILES,CYP2C9 activ,CYP2C9 inh,Measles CPE,CYP2C19 inhib,CYP2C19 act
O=P(N1CCCCC1)(N1CCCCC1)C(Cl)(Cl)Cl,0.5,46,5,36,0.6
Cc1ccc(NC(=O)CSc2nnc([C@@H](N)Cc3c[nH]c4ccccc34)o2)c(C)c1,0.5,49,24,32,0.7
Cc1ccc(OCC(=O)N2CCN(CC3CC4C=CC3C4)CC2)cc1 (stereo not drawn),0.9,15,14,21,0.8
O=C(c1ccc(CS(=O)(=O)c2ccccc2)o1)N1CCC2(CC1)OCCO2,0.5,47,2,81*,0.2
O=C(C1CC(=O)N(c2ccc(F)c(Cl)c2)C1)N1CCC2(CC1)OCCO2 (stereo not drawn),1,-2,11,18,0.8
C=CCN1C(=O)CSc2ccc(C(=O)N3CCC4(CC3)OCCO4)cc21,1.2,-24,19,43,0.6
CN(C)P(=O)(C(Cl)=C(N1CCCCC1)N1CCCCC1)N(C)C,0.8,16,2,69*,0.3
O=C(CCS(=O)(=O)c1ccc(Br)cc1)N1CCC2(CC1)OCCO2,0.9,14,16,11,0.9
CC(C)N1C(=O)CCC1C(=O)N1CCC2(CC1)OCCO2 (stereo not drawn),1,-3,13,-5,1
N#Cc1cc2c(nc1SCC(=O)Nc1ccc(Cl)cc1)C1CCN2CC1,0.2,84*,27,92*,0.1
N#CCCn1cc(C(=O)Nc2ccccc2Br)c(-c2ccc3c(c2)OCCO3)n1,.,.,4,.,.
CC(=O)OC1(c2ccc(C)cc2)CN2CCC1c1ccccc12 (stereo not drawn),1.3,-27,23,99*,0
Cc1ccc(N2C(=O)/C(=C/c3ccc(CN(CCC#N)S(C)(=O)=O)o3)C(=O)NC2=S)cc1,0.5,47,18,11,0.9
CC(C)(C)C(O)C(Oc1ccc(Cl)cc1)n1cncn1 (stereo not drawn),0.4,58*,7,95*,0
CN(Cc1ccccc1)C(=C(Cl)Cl)/C(=C1/NCCN1Cc1ccc(Cl)nc1)[N+](=O)[O-],0.5,49,14,93*,0.1
CCN(CC)C(=O)c1ccc(NC(=O)c2cccc(F)c2)cc1,1.2,-20,31,4,1
CC(=NCCN1CCOCC1)c1c(O)n(Cc2ccccc2)c(=O)[nH]c1=O,1,-4,12,-10,1.1
COc1ccccc1CCNC1C2CC3CC(C2)CC1C3 (stereo not drawn),.,.,7,.,.
CC(=O)OC1(c2ccccc2)CCN(C)C(C)C1C (stereo not drawn),.,.,11,.,.
O=C(CF)NC(Nc1cccc2cccnc12)C(Cl)(Cl)Cl (stereo not drawn),0.6,41,0,89*,0.1
COc1ccc(CCNCc2ccccn2)cc1OC,0.9,9,8,14,0.9
O=C1/C(=C\c2cc3c(cc2Br)OCO3)N2CCC1CC2,.,.,4,.,.
CCC(C)n1c(O)c(C(c2ccccn2)c2c(O)n(C(C)CC)c(=S)[nH]c2=O)c(=O)[nH]c1=S (stereo not drawn),0.6,36,5,-3,1
C=CCn1c(O)c(C(C)=NCCN2CCOCC2)c(=O)[nH]c1=O,1.1,-14,20,-14,1.1
Cc1nn(Cc2ccccc2Cl)c(C)c1C(=O)OCC(=O)NC1CCCC(C)C1C (stereo not drawn),.,.,12,.,.
SMILES,CYP2C9 activ,CYP2C9 inh,Measles CPE,CYP2C19 inhib,CYP2C19 act
O=C1C2CCCN2C(c2ccncc2)N1c1ccc(Cl)c(Cl)c1 (stereo not drawn),0.1,88*,8,68*,0.3
Cc1cccnc1-n1c(CN2C(=O)c3ccccc3C2=O)nc2ccccc2c1=O,0.6,40,20,-6,1.1
CN(C)CC#CCC(O)(c1ccccc1)C1CCCC1 (stereo not drawn),0.8,20,16,55*,0.5
Cc1ccc(C2=NCC(=O)N(CC(=O)N3CCCCC3)c3sc(C)c(C)c32)cc1,0.8,22,8,11,0.9
COc1ccc(C(=O)C2(C)N(O)C(C)C(c3cccs3)=[N+]2[O-])cc1 (stereo not drawn),0.6,42,13,42,0.6
Cc1cccc(CS(=O)(=O)Cc2ccc(C(=O)N3CCC4(CC3)OCCO4)o2)c1,0.4,58*,26,33,0.7
CC(Cc1ccccc1)[n+]1cc(/N=C(\[O-])Nc2ccccc2)on1 (stereo not drawn),0.3,72*,2,31,0.7
COc1cc(C2NCc3ccccc3-n3cccc32)ccc1O (stereo not drawn),0.3,66*,10,73*,0.3
Cc1ccc(Cn2nnnc2CN2CCC(n3nnc4cc(C(F)(F)F)ccc43)CC2)cc1,0.3,73*,15,35,0.7
CC(=NCCN1CCCCC1)c1c(O)n(-c2ccc(Cl)cc2)c(=O)[nH]c1=O,0.9,9,8,8,0.9
COc1cccc(OC)c1C1=NCC(=O)Nc2c1oc1ccc(Br)cc21,0.3,65*,8,40,0.6
O=C1NC(=O)C2(Cc3c(nc4ccccn4c3=O)N3CCCCCC32)C(=O)N1Cc1ccccc1 (stereo not drawn),0.1,89*,3,73*,0.3
Cc1ccc(Cn2nnnc2CN2CCC(n3nnc4cc(C)ccc43)CC2)cc1,0,96*,4,91*,0.1
O=C1CN=C(c2ccccc2)c2oc3ccc(Br)cc3c2N1,0.9,12,4,2,1
Fc1ccc2c(c1)nnn2C1CCN(Cc2nnnn2C2CCCCC2)CC1,0.2,75*,15,67*,0.3
Cc1cccc(CSc2nc3c(cc2C#N)CN(C)CC3)c1,1,1,5,70*,0.3
CC(=O)OC1N=C(c2ccccc2)c2cc(Br)ccc2N(C)C1=O (stereo not drawn),0.9,7,2,-4,1
Fc1ccc2c(c1)nnn2C1CCN(Cc2c(Cl)cccc2Cl)CC1,.,.,11,.,.
CCN(c1ccc(C(O)(C(=O)OC)C(F)(F)F)cc1)S(=O)(=O)c1ccccc1 (stereo not drawn),0.2,79*,8,95*,0
Cc1ccccc1C1=NCC(=O)N(CC(=O)NCc2ccco2)c2sc3c(c21)CCCC3,0.2,84*,5,66*,0.3
O=[N+]([O-])c1ccc(C2C3C(c4ccccc4)=NC4(CCCC4)N32)cc1 (stereo not drawn),.,.,6,.,.
CCNc1nc(Cl)nc(NC(C)C)n1,.,.,4,.,.
CC(=NCc1cccnc1)c1c(O)n(Cc2ccccc2)c(=O)[nH]c1=O,.,.,9,.,.
FC(F)(F)c1cccc(-n2nnnc2C2(N3CCOCC3)CCCCC2)c1,0.7,26,5,57*,0.4
CCSc1cc(C2C(C#N)=C(N)Oc3n[nH]c(C)c32)c(C)o1 (stereo not drawn),0.3,67*,11,92*,0.1
CC(=NCc1cccnc1)c1c(O)n(-c2ccccc2)c(=O)[nH]c1=O,0.8,17,8,57*,0.4
CCOC(=O)C(O)(c1ccc(N(CC)S(=O)(=O)c2ccccc2)cc1)C(F)(F)F (stereo not drawn),0.3,74*,7,61*,0.4
Cn1c(O)c(C=NC2C(=O)C3(C)CCC2C3(C)C)c(=O)n(C)c1=O (stereo not drawn),0.7,30,4,18,0.8
COCCOC(=O)C1=C(N)Oc2c(c(=O)oc3ccccc23)[C@@]12C(=O)Nc1ccccc12,0.2,81*,12,-2,1

# High-throughput results from PubChem BioAssay.
